According to PubChem BioAssay (NCATS):
Results filed as inconclusive are left out. Entries that show only a call come without a potency. The source made the active and inactive calls. Calls come from the whole dose curve; as a rule, active = well fitted curve in the direction sought with a large enough effect; inconclusive = small, poorly fitted or top-dose-only effect, or another doubt; inactive = no such curve, though single readings can be large; an effect the other way counts as inactive or inconclusive. Where a SMILES comes first, the peptide text is derived from it. Bridges are numbered along the chain shown (N, C = ends). [ ]: non-standard residue; d: D form. Orn = NCCC[C@H](N)C(=O)O; Mpa = O=C(O)CCS

target: Luciferin 4-monooxygenase (Photinus pyralis) (UniProt P08659); assay: Biochemical firefly luciferase enzyme assay for NPC (AID 624030); settings: purified P. pyralis luciferase, luminescence, 5 min; series mostly up to 58.6 µM
In short: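 Purified P. pyralis luciferase at 10 nM in 50 mM Tris Acetate (final), luminescence read within 5 minutes of enzyme addition to compounds. Activity normalised to PTC124 versus DMSO; concentration-response curves classed by r2, magnitude and activity.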
Note: nearly all actives have a fitted effect of over 70% in size.
Potency is the fitted concentration of half-maximal effect.

Luciferin 4-monooxygenase (Photinus pyralis), sequence (P08659 whole entry, looked up): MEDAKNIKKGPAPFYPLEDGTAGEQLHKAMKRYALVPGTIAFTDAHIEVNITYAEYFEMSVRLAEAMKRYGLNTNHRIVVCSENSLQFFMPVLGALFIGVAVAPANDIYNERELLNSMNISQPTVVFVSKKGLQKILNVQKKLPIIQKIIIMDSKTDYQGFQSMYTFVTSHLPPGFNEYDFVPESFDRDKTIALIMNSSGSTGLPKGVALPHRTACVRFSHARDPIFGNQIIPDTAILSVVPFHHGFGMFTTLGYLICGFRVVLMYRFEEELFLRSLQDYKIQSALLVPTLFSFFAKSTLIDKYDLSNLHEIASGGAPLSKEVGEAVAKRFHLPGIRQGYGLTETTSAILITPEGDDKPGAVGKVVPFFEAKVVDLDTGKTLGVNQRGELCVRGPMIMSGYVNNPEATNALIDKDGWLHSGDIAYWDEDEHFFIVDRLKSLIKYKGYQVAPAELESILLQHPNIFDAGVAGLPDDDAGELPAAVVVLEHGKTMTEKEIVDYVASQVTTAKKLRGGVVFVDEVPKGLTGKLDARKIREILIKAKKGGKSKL

Compound	Potency
CN[C@@H]1CCc2[nH]c3ccc(C(N)=O)cc3c2C1	inactive
CCC(C)(C)OC(=O)N[C@@H](Cc1c[nH]c2ccccc12)C(=O)N[C@@H](CCSC)C(=O)N[C@@H](CC(=O)O)C(=O)N[C@@H](Cc1ccccc1)C(N)=O	inactive
CCOc1ccc(C[C@H]2NC(=O)CCSSC[C@@H](C(=O)N3CCC[C@H]3C(=O)N[C@@H](CCCN)C(=O)NCC(N)=O)NC(=O)[C@H](CC(N)=O)NC(=O)[C@H]([C@@H](C)O)NC(=O)[C@H]([C@@H](C)CC)NC2=O)cc1 ([Mpa][dY](Et)ITNCP[Orn]G-NH2; disulfide 1-6)	inactive
COc1cc2c(c(OC)c1OC)-c1c(cc3c(c1OC)OCO3)C[C@@H](C)[C@](C)(O)C2	inactive
c1ccc2c(CCC3CCNCC3)c[nH]c2c1	inactive
CCOC(=O)Cc1cccc(-c2cc(CCCCCCc3ccc(O[C@H]4O[C@H](COC(C)=O)[C@@H](OC(C)=O)[C@H](OC(C)=O)[C@@H]4OC(C)=O)c(-c4cccc(CC(=O)OCC)c4)c3)ccc2O[C@H]2O[C@H](COC(C)=O)[C@@H](OC(C)=O)[C@H](OC(C)=O)[C@@H]2OC(C)=O)c1	inactive
OCC(O)COc1ccc(Cl)cc1 (centres undefined)	inactive
O=S(O)CO	inactive
O=S(O)CNc1ccc(S(=O)(=O)c2ccc(NCS(=O)O)cc2)cc1	inactive
CC(CN(C)C)CN1c2ccccc2S(=O)(=O)c2ccccc21 (centres undefined)	inactive
O.O=C([O-])CC([S-])C(=O)[O-].[Au+].[Na+].[Na+] (centres undefined)	inactive
NCCCC[C@H](NC(=O)[C@@H]1CCCN1C(=O)[C@@H]1CSSC[C@H](NC(=O)CNC(=O)CNC(=O)CN)C(=O)N[C@@H](Cc2ccc(O)cc2)C(=O)N[C@@H](Cc2ccccc2)C(=O)N[C@@H](CCC(N)=O)C(=O)N[C@@H](CC(N)=O)C(=O)N1)C(=O)NCC(N)=O (H-GGGCYFQNCPKG-NH2; disulfide 4-9)	inactive
Cc1ccc(/C(=C\CN2CCCC2)c2cccc(/C=C/C(=O)O)n2)cc1	inactive
O=C(O)c1cc2ccccc2c(Cc2c(O)c(C(=O)O)cc3ccccc23)c1O	14.4 µM (active)
CCN1CCCC1CNC(=O)c1cc(S(=O)(=O)CC)ccc1OC (centres undefined)	inactive
CCN(CC)CCOC(=O)c1ccc(N)cc1Cl	inactive
CCCCCCCC/C=C\CCCCCCCC(=O)OC[C@@H](O)[C@H]1OC[C@H](O)[C@H]1O	inactive
Cc1cc(Nc2ccccc2C(=O)O)ccc1Cl	16.1 µM (active)
Cc1cc(-n2c(=O)[nH]c(=O)n(C)c2=O)ccc1Oc1ccc(S(=O)(=O)C(F)(F)F)cc1	inactive
N[C@@H](C(=O)N[C@H]1C(=O)N2C(C(=O)O)=C(Cl)CC[C@H]12)c1ccccc1	inactive
CC(CC(c1ccccc1)c1ccccc1)NC(C)(C)C (centres undefined)	inactive
C[C@H](/C=C/[C@H](C)C(C)(C)O)[C@H]1CC[C@H]2/C(=C/C=C3C[C@@H](O)C[C@H](O)C3)CCC[C@]12C	inactive
COC1C(OC(=O)/C=C/C=C/C=C/C=C/C(=O)O)CCC2(CO2)C1C1(C)OC1CC=C(C)C (centres undefined)	inactive
COc1ccc(C2NC(=S)N3C(c4ccc(OC)c(OC)c4)NC(=S)N23)cc1OC (centres undefined)	inactive
CCOC(=O)[C@H](CCc1ccccc1)N[C@H]1CCCN2CCC[C@@H](C(=O)O)N2C1=O	inactive
CCOC(=O)Nc1ccc2c(c1)N(C(=O)CN(C)C)c1ccccc1CC2	inactive

test system: not listed separately; assay: S16 Schwann cell viability assay (CellTiter-Glo assay) (AID 624031); settings: S16 rat Schwann cells viability, 24 h; series mostly up to 57.5 µM
In short: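 Parental S16 cells, 24 h compound, 37 °C. ATP-luminescence viability; DMSO = 0% activity, empty wells as reference; curves classified by fit quality and efficacy.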

Compound	Potency
C=CCNC1=C2C[C@@H](C)C[C@H](OC)[C@H](O)[C@@H](C)/C=C(\C)[C@H](OC(N)=O)[C@@H](OC)/C=C\C=C(/C)C(=O)NC(=CC1=O)C2=O	16.1 µM (active)
COC1C(OC(=O)/C=C/C=C/C=C/C=C/C(=O)O)CCC2(CO2)C1C1(C)OC1CC=C(C)C (centres undefined)	inactive
CN[C@H]1CC[C@@H](c2ccc(Cl)c(Cl)c2)c2ccccc21	28.7 µM (active)
